Screening results as filed in PubChem.
AmpC inh no detg – AmpC beta-lactamase inhibition without detergent. AmpC nitrocefin hydrolysis, absorbance 480 nm, 0.0001% Triton. Potency, µM (titrated, usually from 57.1 µM), for inactives: at the top dose activity change, negative = inhibition, most hits filed as inhibitors. actives 0.52% (n = 330,000). AID 485341;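 note: plate controls were no compound for no effect and no enzyme for full effect; nearly all actives have a fitted effect of over 20% in size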
Target sequence (P00811 whole entry, looked up): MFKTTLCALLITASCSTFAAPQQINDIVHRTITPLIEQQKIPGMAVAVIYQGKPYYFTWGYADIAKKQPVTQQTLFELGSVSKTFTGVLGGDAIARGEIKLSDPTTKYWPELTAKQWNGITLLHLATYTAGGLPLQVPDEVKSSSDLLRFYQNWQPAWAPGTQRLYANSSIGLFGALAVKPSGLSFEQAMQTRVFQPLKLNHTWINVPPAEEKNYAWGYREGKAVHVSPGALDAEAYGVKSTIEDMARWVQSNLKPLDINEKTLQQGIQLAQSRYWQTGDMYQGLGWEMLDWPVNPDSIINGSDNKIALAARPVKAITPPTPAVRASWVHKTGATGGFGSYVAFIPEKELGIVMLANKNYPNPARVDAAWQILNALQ
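AmpC (5.3 nM in the dispensed reagent) in 20 mM phosphate pH 7.0 with 0.01% (detergent screen) or 0.0001% Triton X-100 was preincubated with compounds for 15 min at room temperature. Nitrocefin was then added from an 800 uM solution, and hydrolysis was followed at 480 nm.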
SARS PLP yeast – blocks SARS-CoV papain-like protease in a yeast assay; actives 0.19% (n = 330,000); S. cerevisiae expressing SARS-CoV PLpro, growth rescue; Potency, µM (doses to about 32.9 µM), inactives show at the top dose activity, positive = growth rescue, hits mostly activators; AID 485353; calls by dose curve; note: 0% is about no effect; nearly all actives have a fitted effect of over 55% in size
Sm TGR inh – inhibitors of Schistosoma mansoni thioredoxin glutathione reductase; Q962Y6; purified TGR, DTNB reduction, TNB absorbance 405 nm; Potency, µM (doses to about 114 µM), for inactives: at the top dose activity change, negative = inhibition, actives largely listed as inhibitors; actives 3% (n = 360,000); note: % is set by controls: 0 for no effect and ±100 for the full control effect; nearly all actives have a fitted effect of over 60% in size
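Kinetic colorimetric format: TGR-catalysed, NADPH-driven DTNB reduction monitored via TNB absorbance. Enzyme dispensed at 20 nM; compound exposure 15 min at room temperature before reaction start.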
Pf growth 48h – inhibits P. falciparum growth in the first generation, 48 h; Potency, µM (series often up to 28.7 µM), for the others: at the top dose activity change, negative = inhibition, actives largely listed as inhibitors; P. falciparum luciferase growth in erythrocytes, 48 h; actives 5.9% (n = 310,000); note: % is set by controls: 0 for no effect and ±100 for the full control effect
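Erythrocytes infected with P. falciparum carrying an integrated firefly luciferase reporter (2% hematocrit, 0.1% parasitemia final) were exposed to compounds in RPMI 1640 with 0.5% Albumax at 37 C, 5% CO2. Growth inhibition was scored as reduced luminescence.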
AmpC detergent – inhibitors of E. coli AmpC beta-lactamase with detergent. Potency, µM (highest dose often 114 µM), for inactives: top-dose activity change, negative = inhibition, actives largely listed as inhibitors. AmpC hydrolysis of nitrocefin, absorbance 480 nm, 0.01% Triton. P00811. actives 0.041% (n = 370,000);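 note: 0% = no-compound wells and -100% = no-enzyme wells; nearly all actives have a fitted effect of over 25% in size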
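AmpC (5.3 nM in the dispensed reagent) in 20 mM phosphate pH 7.0 with 0.01% (detergent screen) or 0.0001% Triton X-100 was preincubated with compounds for 15 min at room temperature. Nitrocefin was then added from an 800 uM solution, and hydrolysis was followed at 480 nm.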
Pf growth 96h – P. falciparum growth inhibition at 96 hours. AID 504834. actives 6.9% (n = 320,000). Potency, µM (titrated, usually from 28.7 µM), for the others: at the top dose activity change, negative = inhibition, usual class: inhibitors. P. falciparum luciferase reporter growth, 96 h; note: % is set by controls: 0 for no effect and ±100 for the full control effect
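Two-generation exposure (96 h) targets delayed-death phenotype. Reporter parasites carrying integrated firefly luciferase, in red cells at 2% hematocrit and 0.05% parasitemia final, kept at 37 C, 5% CO2; luminescence loss indicates inhibition.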
An asterisk follows results filed as active; ! = a repeat was not active. A selection: hits, their analogues and other compounds. The true share with any hit is near 12%. Unless noted, calls come from the whole dose curve; as a rule, active = well fitted curve in the direction sought with a large enough effect; inconclusive = small, poorly fitted or top-dose-only effect, or another doubt; inactive = no such curve, though single readings can be large; an effect the other way counts as inactive or inconclusive. Potency is the fitted concentration of half-maximal effect.

Cc1ccc(CNC(=O)Nc2ccc(F)cc2)n1C was read as AmpC inh no detg 4%, SARS PLP yeast -2%, Sm TGR inh 14µM*, Pf growth 48h 28%, AmpC detergent inconclusive and Pf growth 96h 5%.
`CC(=O)Nc1c2c(nn1-c1ccccc1)CS(=O)C2` (stereo not given) gave AmpC inh no detg -8%, SARS PLP yeast 3%, Sm TGR inh -22%, Pf growth 48h 39%, AmpC detergent 2% and Pf growth 96h 31%.
Cc1ccc(NCC(=O)c2ccc([N+](=O)[O-])cc2)cc1 was read as AmpC inh no detg -36%, SARS PLP yeast -2%, Sm TGR inh 16µM*, Pf growth 48h inconclusive, AmpC detergent -9% and Pf growth 96h inconclusive.
For N#Cc1ccc(OCC(O)CN2CCN(CC(O)COc3ccc(C#N)cc3)CC2)cc1 (stereo not given) the results were AmpC inh no detg -7%, SARS PLP yeast -1%, Sm TGR inh 2%, Pf growth 48h -2%, AmpC detergent inconclusive and Pf growth 96h inconclusive.
For Cc1nn(-c2ccccc2)c(C)c1C(=O)OCC(=O)N(C)c1c(N)n(Cc2ccccc2)c(=O)[nH]c1=O the results were AmpC inh no detg 71%, SARS PLP yeast -2%, Sm TGR inh -4%, Pf growth 48h inconclusive, AmpC detergent -3% and Pf growth 96h 12µM*.
For FC(F)(F)c1cccc(N2CCN(Cc3cccnc3)CC2)c1 the results were AmpC inh no detg inconclusive, SARS PLP yeast 6%, Sm TGR inh 3%, Pf growth 48h inconclusive, AmpC detergent -1% and Pf growth 96h 4.7µM*.
Screening COc1ccc(C(C(=O)NC(C)(C)C)N(Cc2ccc(C)cc2)C(=O)CCC(=O)Nc2cc(C)on2)cc1 (stereo not given) returned AmpC inh no detg 122%, SARS PLP yeast 0%, Pf growth 48h 9.3µM*, AmpC detergent 3% and Pf growth 96h 14%.
`Cc1ccccc1/C(N)=N/O` gave AmpC inh no detg -12%, SARS PLP yeast 0%, Sm TGR inh 7%, Pf growth 48h -13%, AmpC detergent inconclusive and Pf growth 96h -19%.
For Cc1ccc(O)c(-c2cc(C(F)(F)C(F)F)nc(-c3ccccc3)n2)c1 the results were AmpC inh no detg -18%, SARS PLP yeast 4%, Sm TGR inh 8%, Pf growth 48h inconclusive, AmpC detergent -3% and Pf growth 96h 8.3µM*.
`COc1ccc(OC)c(CN2CCN(C(=O)CCNC(=O)c3ccc(Br)cc3)CC2)c1` gave AmpC inh no detg 1%, SARS PLP yeast 1%, Sm TGR inh -10%, Pf growth 48h -6%, AmpC detergent -3% and Pf growth 96h 0%.
For Oc1ccc(C[C@H]2CNCCN2CCc2cccc(F)c2)cc1 the results were AmpC inh no detg -3%, SARS PLP yeast 1%, Sm TGR inh 1%, Pf growth 48h inconclusive, AmpC detergent 9% and Pf growth 96h inconclusive.
For COc1ccc(OC)c(NC(=O)Cn2c(CCC(=O)O)ccc2-c2ccc(C)cc2)c1 the results were AmpC inh no detg 6%, SARS PLP yeast -2%, Sm TGR inh -27%, Pf growth 48h -10%, AmpC detergent 7% and Pf growth 96h -4%.
`COCCCN(C(=O)C1CCC1)c1c(N)n(Cc2ccccc2)c(=O)[nH]c1=O` gave AmpC inh no detg -12%, SARS PLP yeast -2%, Sm TGR inh -9%, Pf growth 48h 3%, AmpC detergent -15% and Pf growth 96h -18%.
Screening CCCN(CCC)CCCNC(=O)c1sc2nc3n(c(=O)c2c1C)CCC3 returned Sm TGR inh -6% and AmpC detergent 6%.
For O=c1[nH]c2ccc(NC(=S)Nc3ccc(Cl)cc3)cc2[nH]1 the results were AmpC inh no detg -9%, SARS PLP yeast 4%, Sm TGR inh -14%, AmpC detergent 4% and Pf growth 96h -7%.
Screening COc1ccccc1OCC(=O)N(Cc1nc(-c2ccc(Cl)cc2)no1)C(C)C returned AmpC inh no detg 140%, SARS PLP yeast -11%, Sm TGR inh 5%, AmpC detergent inconclusive and Pf growth 96h 4.1µM*.
C1=Nc2c(Nc3ccccc3)ncnc2Oc2ccccc21 was read as AmpC inh no detg -9%, SARS PLP yeast -9%, Sm TGR inh -28%, Pf growth 48h 29%, AmpC detergent inconclusive and Pf growth 96h 13µM*.
CN1CCC(OC(=O)COc2ccc(F)cc2)CC1 was read as AmpC inh no detg 9%, SARS PLP yeast 2%, Sm TGR inh -5%, Pf growth 48h 2%, AmpC detergent 2% and Pf growth 96h inconclusive.
Screening O=C(O)Cc1ccc(NC(=O)c2ccc(NC(=O)C3CC3)cc2)cc1 returned AmpC inh no detg -28%, SARS PLP yeast 3%, Sm TGR inh 14%, Pf growth 48h -19%, AmpC detergent 2% and Pf growth 96h 5.9µM*.
O=C1CN(C(=S)NC(=O)c2ccccc2[N+](=O)[O-])CCN1 was read as AmpC inh no detg -8%, SARS PLP yeast -3%, Sm TGR inh 0%, Pf growth 48h 6%, AmpC detergent 2% and Pf growth 96h 7.4µM*.
Screening COC(=O)C1=C(c2cccc(OCc3ccccc3)c2)C[C@@H]2CC[C@H]1N2C(=O)NCc1ccc(C(C)(C)C)cc1 returned AmpC inh no detg -9%, SARS PLP yeast -1%, Sm TGR inh -1%, Pf growth 48h 3.7µM*, AmpC detergent 7% and Pf growth 96h inconclusive.
O=C1CC(c2ccccc2)CC(O)=C1C=Nc1ccc(O)cc1 (stereo not given) was read as AmpC inh no detg -34%, SARS PLP yeast 0%, Pf growth 48h 19%, AmpC detergent -7% and Pf growth 96h 13µM*.
`CCOc1ccc(Nc2nc(N)nc(CSC(=S)N3CCN(c4ccccc4)CC3)n2)cc1` gave AmpC inh no detg -41%, SARS PLP yeast -2%, Sm TGR inh 0%, Pf growth 48h 12µM*, AmpC detergent -6% and Pf growth 96h 13µM*.
Fc1ccc(-c2csc(NC3=NCCC3)n2)cc1 was read as AmpC inh no detg -8%, SARS PLP yeast -3%, Sm TGR inh -6%, Pf growth 48h 19%, AmpC detergent inconclusive and Pf growth 96h 36%.
`CCOc1cccc2c1OC(c1cc(OC)c(OC)c(OC)c1)N1N=C(c3ccc(C)o3)CC21` (stereo not given) gave AmpC inh no detg -22%, SARS PLP yeast -21%, Sm TGR inh 45µM*, Pf growth 48h -42%, AmpC detergent -3% and Pf growth 96h -47%.
